Assay outcomes as filed in PubChem.
Hits are enriched below; roughly 2.4% of the tested compounds scored in any of these assays.
POLH inh – qHTS for Inhibitors of Polymerase Eta. 1.2% of 390,000 active. DNA polymerase eta (Homo sapiens), Q9Y253. Potency, µM (doses to about 114 µM), without a hit: at the top dose activity change, negative = inhibition, hits mostly inhibitors. recombinant Pol eta, fluorescent DNA replication assay; further: on the % scale 0 is the no-effect control and ±100 the full control effect
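Pol eta at 10 nM preincubated with compounds 15 min at room temperature; reaction started with fluorescent substrate (50 nM final) and read kinetically at 0 and 10 min.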
FEN1 inhibitor – qHTS Assay for the Inhibitors of Human Flap endonuclease 1 (FEN1); Recombinant FEN1 flap cleavage, fluorescence, 15 min; 0.35% of 390,000 active; AID 588795, 2011; P39748; Potency, µM (top dose mostly 114 µM), inactives show top-dose activity change, negative = inhibition, actives largely listed as inhibitors; further: on the % scale 0 is the no-effect control and ±100 the full control effect; nearly all actives have a fitted effect of over 65% in size
Target sequence (P39748 whole entry, looked up): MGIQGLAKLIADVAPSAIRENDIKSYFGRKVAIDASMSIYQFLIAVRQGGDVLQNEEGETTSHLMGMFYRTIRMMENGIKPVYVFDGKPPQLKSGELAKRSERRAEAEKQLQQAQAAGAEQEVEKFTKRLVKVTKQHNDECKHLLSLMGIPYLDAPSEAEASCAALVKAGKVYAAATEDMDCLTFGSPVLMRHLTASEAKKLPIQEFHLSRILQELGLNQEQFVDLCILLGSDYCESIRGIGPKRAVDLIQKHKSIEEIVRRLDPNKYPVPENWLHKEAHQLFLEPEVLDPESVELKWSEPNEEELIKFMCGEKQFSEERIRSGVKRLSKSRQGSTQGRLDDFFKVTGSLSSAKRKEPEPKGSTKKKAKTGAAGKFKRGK
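Quantitative HTS format: each compound was titrated, incubated with 10 nM nuclease for 15 min at room temperature, then challenged with flap substrate at 50 nM final. Signal change over 15 min gave concentration–effect curves.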
WRN inhibitor – qHTS for Inhibitors of WRN Helicase. Potency, µM (titrated, usually from 114 µM), without a hit: top-dose activity change, negative = inhibition, hits mostly inhibitors. AID 651768, 2012. 0.46% of 360,000 active. WRN helicase unwinding, fluorescent forked duplex, kinetic. Bifunctional 3'-5' exonuclease/ATP-dependent helicase WRN (Homo sapiens), Q14191; further: on the % scale 0 is the no-effect control and ±100 the full control effect; nearly all actives have a fitted effect of over 55% in size
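Kinetic fluorescence helicase assay: unwinding of a quenched forked DNA duplex (100 nM final) with 2 mM ATP final raises red fluorescence (525/598 nm). Compounds sat 15 min at room temperature with 20 nM WRN beforehand.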
Pol iota inh – qHTS for Inhibitors of Polymerase Iota. Pol iota fluorescent replication assay, 10 min. Potency, µM (titrated, usually from 115 µM), for inactives: at the top dose activity, negative = inhibition, usual class: inhibitors. 1% of 390,000 active. AID 588590, 2011. DNA polymerase iota (Homo sapiens), Q9UNA4
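Fluorescent replication assay read twice, at 0 min and 10 min after adding 50 nM (final) substrate. Enzyme (10 nM) and compounds were first incubated 15 min at room temperature; enzyme-free buffer wells were negative controls.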
Pol beta inh – qHTS Assay for Inhibitors of DNA Polymerase Beta | Pol beta primer extension/strand displacement, fluorescence kinetic | AID 485314, 2010 | P06746 | 1.3% of 340,000 active | Potency, µM (doses to about 114 µM), without a hit: at the highest dose activity change, negative = inhibition, actives largely listed as inhibitors; further: on the % scale 0 is the no-effect control and ±100 the full control effect
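Values derive from four-parameter Hill fits of normalized kinetic data: reads at 0 and 10 min following addition of 50 nM substrate to 10 nM Pol beta preincubated 15 min with compound.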
POLK inh – qHTS for Inhibitors of Polymerase Kappa. DNA polymerase kappa (Homo sapiens), Q9UBT6. purified Pol kappa, fluorescent DNA synthesis assay, 10 min. Potency, µM (doses to about 107 µM), without a hit: at the highest dose activity, negative = inhibition, most hits filed as inhibitors. 0.53% of 400,000 active. AID 588579, 2011; further: on the % scale 0 is the no-effect control and ±100 the full control effect
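Fluorescent qHTS in 1536-well format: enzyme (10 nM) and compound sat 15 min at room temperature before 50 nM substrate (final) was added. Signal taken at 0 and 10 min; no-enzyme buffer wells were negative controls.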
* = called active by the depositor; [ ] = dose if it differs, or a comment. The call rests on the fitted dose curve; in most records, active means well fitted curve in the direction sought with a large enough effect; inconclusive means small, poorly fitted or top-dose-only effect, or another doubt; inactive means no such curve, though single readings can be large; an effect the other way counts as inactive or inconclusive. Potency means the concentration at half of the fitted maximal effect.

What do the screens show for `O=c1[nH]c2ccccc2c2nc3ccccn3c12`?
POLH inh: 0%; FEN1 inhibitor: inconclusive; WRN inhibitor: 3%; Pol iota inh: 3%; Pol beta inh: 7%; POLK inh: 13%

Results for CCOC(=O)c1[nH]c2ccccc2c1NC(C)=O ?
POLH inh: -15%; FEN1 inhibitor: -13%; WRN inhibitor: 0%; Pol iota inh: -2%; Pol beta inh: 80%; POLK inh: -5%

Results for Nc1nccnc1C(=O)OCC(=O)NCCc1ccc(S(N)(=O)=O)cc1 ?
POLH inh: inconclusive; FEN1 inhibitor: -3%; WRN inhibitor: -3%[11.6 µM]; Pol iota inh: 22µM*; POLK inh: -21%

Results for CCN(CC)CCNc1cccc2sc3ccccc3c(=O)c12 ?
POLH inh: -9%; WRN inhibitor: -1%

Results for CCOC(=O)c1c(C)c(C(=O)NCc2ccco2)c(C)n1Cc1ccccc1 ?
POLH inh: inconclusive; FEN1 inhibitor: -1%; WRN inhibitor: -16%[57.1 µM]; Pol iota inh: inconclusive; Pol beta inh: 40µM*; POLK inh: -36%

How did CC(=O)c1ccc(OC(=O)c2nc(-c3ccccc3)oc2C)cc1 do in these assays?
POLH inh: inconclusive; FEN1 inhibitor: 10%; WRN inhibitor: -23%; Pol iota inh: inconclusive; Pol beta inh: 50µM*; POLK inh: -15%

How did O=C(Nc1ccccc1Cl)c1ccc(F)c(S(=O)(=O)NCc2ccc(Cl)c(Cl)c2)c1 do in these assays?
POLH inh: 1%; FEN1 inhibitor: -15%; Pol iota inh: -8%; Pol beta inh: 29%; POLK inh: -11%[60.1 µM]

Results for CCN1/C(=C/c2cc[n+](C)cc2)C=Cc2cc(C)ccc21 ?
POLH inh: inconclusive; FEN1 inhibitor: inconclusive; WRN inhibitor: -21%[57.1 µM]; Pol iota inh: inconclusive; Pol beta inh: 22µM*; POLK inh: -20%

How did Cc1ccc(-c2ccc(/C=N/N=C3/NC(=O)C(CC(=O)O)S3)o2)c([N+](=O)[O-])c1 (stereo not drawn) do in these assays?
POLH inh: inconclusive; FEN1 inhibitor: -15%; WRN inhibitor: -9%; Pol iota inh: 6%; Pol beta inh: 5%; POLK inh: -9%

How did O=S(=O)(N=C1C=CC(=NS(=O)(=O)c2ccccc2)c2ccccc21)c1ccccc1 do in these assays?
POLH inh: 50µM*; WRN inhibitor: 6%

Results for O=C(NCc1ccco1)c1cc2c(s1)CSC2 ?
POLH inh: 20µM*; FEN1 inhibitor: 50µM*; WRN inhibitor: 18µM*; Pol iota inh: inconclusive; Pol beta inh: 14µM*; POLK inh: 11µM*

Results for Cc1cc(O)c2c(c1)OC1(C)CCC3C(C)(C)CCCC34COC2C14 (stereo not drawn) ?
POLK inh: -1%[19.4 µM]

Results for COc1c2c(c(C)c3c1C(=O)OC3)O[C@@]1(C)CC[C@@]3(O)C(C)(C)OC(=O)CC[C@]3(C)[C@H]1C2 ?
POLH inh: 45µM*; FEN1 inhibitor: -8%; WRN inhibitor: -6%[11.6 µM]; Pol iota inh: inconclusive; Pol beta inh: inconclusive; POLK inh: -37%

Results for Oc1cccc(/C=N/N=C/c2cccc(O)c2O)c1O ?
POLH inh: 2.8µM*; FEN1 inhibitor: -19%; WRN inhibitor: -14%[11.6 µM]; Pol iota inh: inconclusive; Pol beta inh: 0.32µM*; POLK inh: 11µM*

How did O=C(CSc1ncc(-c2ccccc2)nn1)NCc1ccco1 do in these assays?
POLH inh: -24%; FEN1 inhibitor: 1%; WRN inhibitor: -8%[11.6 µM]; Pol iota inh: inconclusive; Pol beta inh: 28µM*; POLK inh: -5%

How did CC(=O)c1ccc(NC(=S)N2CCN(c3ccccn3)CC2)cc1 do in these assays?
POLH inh: 89µM*; FEN1 inhibitor: -19%; WRN inhibitor: 5%; Pol iota inh: 22%; Pol beta inh: 18%; POLK inh: -1%

What do the screens show for `CNC(=O)c1cnc2sc(N3CCC(C)CC3)nn2c1=O`?
POLH inh: 5%; FEN1 inhibitor: -17%; Pol iota inh: -6%; Pol beta inh: 13%; POLK inh: 29%

How did CCOc1ccc(-c2ccc(NS(=O)(=O)c3cc(C)c(C)cc3C)cc2)nn1 do in these assays?
POLH inh: -14%; FEN1 inhibitor: 1%; Pol iota inh: -8%; Pol beta inh: inconclusive; POLK inh: -11%[60.1 µM]

Results for C/C(CC(=O)N1CCCC1)=N\NC(=O)c1cc2ccccc2cc1O ?
POLH inh: -8%; FEN1 inhibitor: -10%; WRN inhibitor: -4%; Pol iota inh: 79µM*; Pol beta inh: -74%; POLK inh: inconclusive

What do the screens show for `O=C(NC1CCCC1)C1C(c2ccc(C(F)(F)F)cc2)=Nc2ccccc2N1C(=O)c1cc2ccccc2[nH]1` (stereo not drawn)?
WRN inhibitor: -9%

What do the screens show for `O=C(O)c1cc2ccccc2c2c1C(=O)c1ccccc1-2`?
POLH inh: -5%; WRN inhibitor: -12%

How did C[C@@H]1NC(=O)[C@H](CC(N)=O)NC(=O)c2cc([N+](=O)[O-])cc(I)c2OCC[C@@H](C(=O)NC(CC(=O)O)C(N)=O)NC1=O (stereo partly drawn) do in these assays?
POLH inh: 20µM*; FEN1 inhibitor: -17%; WRN inhibitor: -12%; Pol iota inh: inconclusive; Pol beta inh: -21%; POLK inh: 79µM*

What do the screens show for `CCOC(=O)/C(=C\c1cccc(O)c1)c1nc2sc(C)c(C)c2c(=O)[nH]1`?
POLH inh: -20%; FEN1 inhibitor: -6%; WRN inhibitor: inconclusive; Pol iota inh: 18µM*; Pol beta inh: -29%; POLK inh: -9%

Results for COC(=O)c1cc2oc3ccccc3c2n1CC(=O)Nc1ccc(C)cc1C ?
POLH inh: -5%; FEN1 inhibitor: 17%; Pol iota inh: -13%; Pol beta inh: -1%; POLK inh: 0%

How did COCCCN=C(c1ccco1)n1c(=S)nc(-c2ccco2)n(CCCOC)c1=S do in these assays?
POLH inh: -5%; FEN1 inhibitor: -5%; WRN inhibitor: -29%; Pol iota inh: 20µM*; Pol beta inh: 35µM*; POLK inh: inconclusive

How did CCCOC(=O)c1cc(-c2ccc(/C=C3/C(=O)N(C)C(=O)C(C#N)=C3C)o2)ccc1Cl do in these assays?
POLH inh: 25µM*; FEN1 inhibitor: 0%; WRN inhibitor: -7%[11.6 µM]; Pol iota inh: inconclusive; POLK inh: -17%

What do the screens show for `COc1cccc(NC(=O)CSc2nnc(-c3ccco3)c(-c3ccco3)n2)c1`?
POLH inh: 20µM*; FEN1 inhibitor: inconclusive; WRN inhibitor: 45µM*; Pol iota inh: inconclusive; Pol beta inh: inconclusive; POLK inh: 50µM*
